We go through twelve compounds from PubChem BioAssay AID2283371 (EPA ToxCast).

Records with an inconclusive call do not appear. Activity calls are given as the source filed them. Rule for the calls: active = hit-call score of the fitted dose curve at least 0.9, where 1 is the maximum; inconclusive = response in the unintended direction; inactive = score below 0.9.

What is called AC50 is the concentration at which the activity in the assay is half-maximal.

Chain of rat Adenosine Transporter (Adot), Slc29a1 (gene 63997) (O54698 whole entry, looked up): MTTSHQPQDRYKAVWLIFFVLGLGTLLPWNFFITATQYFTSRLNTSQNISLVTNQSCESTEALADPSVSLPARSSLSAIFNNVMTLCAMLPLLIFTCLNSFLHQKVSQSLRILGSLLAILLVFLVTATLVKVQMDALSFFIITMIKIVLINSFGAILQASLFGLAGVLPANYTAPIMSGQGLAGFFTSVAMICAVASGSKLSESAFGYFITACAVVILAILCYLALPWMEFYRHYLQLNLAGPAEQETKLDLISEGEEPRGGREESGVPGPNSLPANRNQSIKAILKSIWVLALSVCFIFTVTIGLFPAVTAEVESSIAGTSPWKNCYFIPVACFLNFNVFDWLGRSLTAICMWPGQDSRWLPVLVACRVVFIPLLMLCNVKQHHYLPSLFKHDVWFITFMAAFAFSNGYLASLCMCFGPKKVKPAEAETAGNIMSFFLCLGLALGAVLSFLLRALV

The assay has as its target rat Adenosine Transporter (Adot), Slc29a1 (gene 63997) (UniProt O54698). The assay can be described thus: NVS_TR_rAdoT: NovaScreen (NVS) Transporter Assay for rat Adenosine Transporter (Adot). As for the experimental part: NVS_TR_rAdoT is a biochemical, single-readout assay that uses extracted gene-proteins from Rat forebrain membranes in a tissue-based cell-free assay. Measurements were taken 1 hour after chemical dosing in a 48-well plate.NVS_TR_rAdoT is one of one assay component(s) measured or calculated from the NVS_TR_rAdoT assay. It is designed to make measurements of radioligand binding, a form of binding reporter, as detected with scintillation counting signals by Filter-based radiodetection technology.Data from the assay component NVS_TR_rAdoT was analyzed into 1 assay endpoint. This assay endpoint, NVS_TR_rAdoT, was analyzed in the positive analysis fitting direction relative to DMSO as the negative control and baseline of activity. Using a type of binding reporter, loss-of-signal activity can be used to understand changes in the binding as they relate to the gene Slc29a1. Furthermore, this assay endpoint can be referred to as a primary readout, because the performed assay has only produced 1 assay endpoint. To generalize the intended target to other relatable targets, this assay endpoint is annotated to the transporter intended target family, where the subfamily is nucleoside transporter.
Binding assays used specific radioligands (tritiated, iodinated) with non-radioactive competitive displacement ligands in agonist or antagonist protocols (as indicated) and various reference compounds and inhibitors to titrate specific binding to receptors and transporters. Most enzyme assays (CYPs, kinases, phosphatases, proteases, HDACs) used recombinant protein and specific substrates (fluorescence mostly, some colorimetric and radioactive) and inhibitors, followed by a biochemical separation of substrate and product. All assays for the biochemical HTS were initially run in duplicate at a single concentration (10 uM for CYP450 assays and 25 uM for all others). Assay-chemical combinations meeting a pre-defined threshold (e.g., 30% inhibition and other criteria defined below) were then run in singleton concentration-response format with maximum concentration of 20 uM for CYPs and 50 uM for all others. Each assay was run with positive and negative controls, and concurrent controls on every plate. The follow-up (secondary) screen tested active chemical-pairs in concentration series, as well as a few additional assays not tested in the primary screen, some selected negative inactives, and several cases re-run in the concentration series for confirmatory purposes.
For the compound `CCOP(=S)(Oc1ccc([N+](=O)[O-])cc1)c1ccccc1` (configuration not stated), the result was inactive.
Same read-out and setting: the value for `Cc1oc(-c2ccccc2)nc1CCOc1cccc2c1ccn2CCC(=O)O` was “inactive”.
In the case of `S=C(S)NCCNC(=S)S.[Mn+2].[S-]C([S-])=NCCN=C([S-])[S-].[Zn+2]`, the compound was classed as inactive.
Still for that read-out and setting: the value for `CCCCC(CC)COC(=O)c1ccc(C(=O)OCC(CC)CCCC)c(C(=O)OCC(CC)CCCC)c1` (configuration not stated) was “inactive”.
As for `COc1ccc2cc(S(=O)(=O)N[C@H](CC(=O)N[C@H](Cc3ccc(CN4[C@H](C)CCC[C@@H]4C)cc3)C(=O)N(C)C(C)C)c3ccc4c(c3)OCO4)ccc2c1`, the AC50 is 7.85 µM (active).
For the compound `O=S(=O)(O)C(F)(F)C(F)(F)C(F)(F)C(F)(F)C(F)(F)C(F)(F)C(F)(F)C(F)(F)F`, the call was inactive.
As for `Oc1ccc(Cl)cc1Cl`, the result was inactive.
Same read-out and setting: the value for `Cn1c(=O)c2c(ncn2C)n(C)c1=O` was “inactive”.
As to `O=C(O)C(F)(F)C(F)(F)C(F)(F)C(F)(F)C(F)(F)C(F)(F)C(F)(F)F`, the compound was called inactive.
On to `COc1cc2c(c(OC)c1OC)-c1ccc(OC)c(=O)cc1[C@@H](NC(C)=O)CC2`, for which the result was inactive.
Same read-out and setting: the value for `S=C1NCCN1` was “inactive”.
Take `CC[C@H]1OC(=O)[C@H](C)[C@@H](O[C@H]2C[C@@](C)(OC)[C@@H](O)[C@H](C)O2)[C@H](C)[C@@H](O[C@@H]2O[C@H](C)C[C@H](N(C)C)[C@H]2O)[C@](C)(O)C[C@@H](C)C(=O)[C@H](C)[C@@H](O)[C@]1(C)O`: the AC50 was 6.47 µM (active).
